From the supplement of paper PMC11001985

compound: C#CCNC(=O)CCSSCCC(=O)NCCc1ccc(C=O)c(C=O)c1; assay: lysine labeling ratio R10:1 (500 µM / 50 µM probe), SILAC-ABPP in living cells; higher = lower intrinsic lysine reactivity toward the probe, active = 2 or less; details: HeLa; probe concentrations 500 vs 50 µM
Method in brief: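 Each lysine carries an R value: the filtered median of MS1 peptide ratios of high probe to low probe, with the median then taken over forward and reverse replicates. These came from living SILAC light and heavy HeLa cells in PBS at room temperature labelled with an alkyne-tagged, disulfide-linked lysine probe at 500 µM or 50 µM, in forward and reverse swaps. The lysates were mixed, clicked to biotin-azide, trypsin-digested, captured on neutravidin, released by DTT, alkylated and run by LC-MS/MS on a TIMS-TOF Pro. The highest value allowed is 20.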

UniProt Q8N441, sequence (Q8N441 whole entry): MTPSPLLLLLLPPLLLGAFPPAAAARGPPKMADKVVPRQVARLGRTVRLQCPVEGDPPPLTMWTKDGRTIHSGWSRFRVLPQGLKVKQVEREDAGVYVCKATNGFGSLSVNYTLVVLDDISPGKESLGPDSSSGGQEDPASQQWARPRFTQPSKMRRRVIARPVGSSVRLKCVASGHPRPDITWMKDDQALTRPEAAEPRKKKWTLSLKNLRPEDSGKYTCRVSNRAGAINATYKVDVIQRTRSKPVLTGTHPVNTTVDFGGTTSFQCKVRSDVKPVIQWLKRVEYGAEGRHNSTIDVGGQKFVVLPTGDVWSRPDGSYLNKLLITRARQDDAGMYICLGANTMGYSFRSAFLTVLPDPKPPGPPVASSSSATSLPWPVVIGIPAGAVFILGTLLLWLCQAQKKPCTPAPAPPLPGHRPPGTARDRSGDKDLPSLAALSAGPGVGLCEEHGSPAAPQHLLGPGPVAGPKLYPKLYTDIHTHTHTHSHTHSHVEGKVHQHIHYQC
UniProt P17813, sequence (P17813 whole entry): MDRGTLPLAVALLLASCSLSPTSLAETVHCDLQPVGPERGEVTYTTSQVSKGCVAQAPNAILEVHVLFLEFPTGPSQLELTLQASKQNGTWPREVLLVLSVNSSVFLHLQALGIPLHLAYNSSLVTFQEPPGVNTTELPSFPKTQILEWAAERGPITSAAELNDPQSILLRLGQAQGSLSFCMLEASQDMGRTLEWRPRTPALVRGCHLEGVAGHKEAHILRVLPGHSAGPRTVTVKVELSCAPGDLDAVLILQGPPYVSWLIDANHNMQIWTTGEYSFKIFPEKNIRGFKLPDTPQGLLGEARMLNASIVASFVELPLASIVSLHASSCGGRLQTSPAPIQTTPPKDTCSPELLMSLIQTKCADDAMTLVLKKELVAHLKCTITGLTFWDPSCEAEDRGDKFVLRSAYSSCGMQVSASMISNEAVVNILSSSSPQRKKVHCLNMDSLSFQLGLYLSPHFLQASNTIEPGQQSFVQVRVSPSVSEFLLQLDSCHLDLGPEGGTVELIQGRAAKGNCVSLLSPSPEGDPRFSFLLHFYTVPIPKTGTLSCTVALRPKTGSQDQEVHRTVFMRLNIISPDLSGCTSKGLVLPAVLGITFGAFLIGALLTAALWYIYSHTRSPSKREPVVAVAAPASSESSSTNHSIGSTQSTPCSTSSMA
UniProt O14786, sequence (O14786 whole entry): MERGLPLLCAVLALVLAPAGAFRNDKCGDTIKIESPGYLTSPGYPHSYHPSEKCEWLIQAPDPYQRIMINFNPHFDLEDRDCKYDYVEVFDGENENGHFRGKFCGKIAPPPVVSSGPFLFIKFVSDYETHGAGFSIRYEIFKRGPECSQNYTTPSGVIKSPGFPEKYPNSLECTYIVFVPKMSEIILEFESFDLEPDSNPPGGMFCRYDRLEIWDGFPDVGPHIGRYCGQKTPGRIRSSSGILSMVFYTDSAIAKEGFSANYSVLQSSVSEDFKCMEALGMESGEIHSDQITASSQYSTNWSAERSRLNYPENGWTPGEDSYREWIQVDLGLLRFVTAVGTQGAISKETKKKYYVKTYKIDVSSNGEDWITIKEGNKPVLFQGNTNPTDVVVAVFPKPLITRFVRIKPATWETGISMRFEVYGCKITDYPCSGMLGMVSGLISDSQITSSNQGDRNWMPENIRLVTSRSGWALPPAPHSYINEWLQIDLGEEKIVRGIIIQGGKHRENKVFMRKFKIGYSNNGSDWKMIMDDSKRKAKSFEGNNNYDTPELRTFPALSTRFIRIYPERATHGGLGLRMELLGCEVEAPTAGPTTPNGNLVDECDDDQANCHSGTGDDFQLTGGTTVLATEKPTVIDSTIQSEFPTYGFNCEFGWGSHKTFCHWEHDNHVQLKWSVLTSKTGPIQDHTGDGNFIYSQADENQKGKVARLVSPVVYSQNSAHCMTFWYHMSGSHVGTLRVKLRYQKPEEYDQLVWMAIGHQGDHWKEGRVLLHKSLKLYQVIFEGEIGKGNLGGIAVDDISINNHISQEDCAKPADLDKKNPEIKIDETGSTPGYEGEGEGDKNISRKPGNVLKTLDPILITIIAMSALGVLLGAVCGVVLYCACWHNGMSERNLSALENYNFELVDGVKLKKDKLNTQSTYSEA
UniProt Q6NZI2, sequence (Q6NZI2 whole entry): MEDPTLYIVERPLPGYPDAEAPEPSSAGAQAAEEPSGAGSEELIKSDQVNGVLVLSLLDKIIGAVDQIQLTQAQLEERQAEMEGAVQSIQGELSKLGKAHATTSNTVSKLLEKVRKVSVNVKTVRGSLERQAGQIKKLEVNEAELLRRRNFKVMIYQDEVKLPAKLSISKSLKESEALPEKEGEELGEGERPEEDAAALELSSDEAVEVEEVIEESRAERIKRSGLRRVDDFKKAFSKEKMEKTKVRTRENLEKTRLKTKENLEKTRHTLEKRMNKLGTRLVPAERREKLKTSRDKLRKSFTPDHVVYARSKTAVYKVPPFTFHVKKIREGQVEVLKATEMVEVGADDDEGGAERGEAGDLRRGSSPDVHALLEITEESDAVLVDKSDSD
UniProt P50502, sequence (P50502 whole entry): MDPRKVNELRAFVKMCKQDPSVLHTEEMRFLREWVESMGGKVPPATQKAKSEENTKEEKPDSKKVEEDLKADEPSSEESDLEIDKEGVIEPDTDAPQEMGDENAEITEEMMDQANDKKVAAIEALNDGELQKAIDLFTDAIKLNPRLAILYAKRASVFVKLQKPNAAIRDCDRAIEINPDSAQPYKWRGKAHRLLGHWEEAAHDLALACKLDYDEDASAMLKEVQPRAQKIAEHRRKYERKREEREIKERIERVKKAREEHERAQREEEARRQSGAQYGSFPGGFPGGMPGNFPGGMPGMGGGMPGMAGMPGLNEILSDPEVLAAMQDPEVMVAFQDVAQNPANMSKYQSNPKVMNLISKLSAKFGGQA
UniProt P07996, sequence (P07996 whole entry, looked up): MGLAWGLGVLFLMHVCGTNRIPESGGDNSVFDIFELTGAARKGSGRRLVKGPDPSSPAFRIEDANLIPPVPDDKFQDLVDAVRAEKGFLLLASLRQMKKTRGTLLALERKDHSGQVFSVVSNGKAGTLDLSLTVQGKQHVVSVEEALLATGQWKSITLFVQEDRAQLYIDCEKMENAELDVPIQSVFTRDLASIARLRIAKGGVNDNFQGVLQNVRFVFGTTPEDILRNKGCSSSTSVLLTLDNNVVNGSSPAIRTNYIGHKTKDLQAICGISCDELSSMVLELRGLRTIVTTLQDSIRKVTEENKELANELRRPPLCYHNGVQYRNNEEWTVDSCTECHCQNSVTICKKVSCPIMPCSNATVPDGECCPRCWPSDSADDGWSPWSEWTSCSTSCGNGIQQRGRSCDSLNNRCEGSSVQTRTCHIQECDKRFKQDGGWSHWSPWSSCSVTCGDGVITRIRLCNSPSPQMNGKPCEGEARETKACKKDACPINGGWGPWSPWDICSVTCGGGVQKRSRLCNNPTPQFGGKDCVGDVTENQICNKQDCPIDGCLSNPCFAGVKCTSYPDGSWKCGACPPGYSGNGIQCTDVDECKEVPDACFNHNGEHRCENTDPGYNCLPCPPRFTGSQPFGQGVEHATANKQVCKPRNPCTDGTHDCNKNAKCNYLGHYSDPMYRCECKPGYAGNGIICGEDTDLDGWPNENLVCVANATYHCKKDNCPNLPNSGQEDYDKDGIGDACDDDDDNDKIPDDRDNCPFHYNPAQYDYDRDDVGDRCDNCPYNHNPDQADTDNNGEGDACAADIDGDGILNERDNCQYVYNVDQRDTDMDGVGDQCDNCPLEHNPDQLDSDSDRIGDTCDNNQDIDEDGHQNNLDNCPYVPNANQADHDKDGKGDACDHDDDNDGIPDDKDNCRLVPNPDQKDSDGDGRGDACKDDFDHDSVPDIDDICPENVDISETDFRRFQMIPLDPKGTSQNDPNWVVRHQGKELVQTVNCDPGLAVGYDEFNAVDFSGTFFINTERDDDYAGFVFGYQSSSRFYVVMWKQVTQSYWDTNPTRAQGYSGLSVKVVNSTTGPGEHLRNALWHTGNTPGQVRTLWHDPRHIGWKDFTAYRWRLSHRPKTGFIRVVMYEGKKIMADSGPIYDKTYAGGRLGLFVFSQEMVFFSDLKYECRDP
UniProt P52799, sequence (P52799 whole entry): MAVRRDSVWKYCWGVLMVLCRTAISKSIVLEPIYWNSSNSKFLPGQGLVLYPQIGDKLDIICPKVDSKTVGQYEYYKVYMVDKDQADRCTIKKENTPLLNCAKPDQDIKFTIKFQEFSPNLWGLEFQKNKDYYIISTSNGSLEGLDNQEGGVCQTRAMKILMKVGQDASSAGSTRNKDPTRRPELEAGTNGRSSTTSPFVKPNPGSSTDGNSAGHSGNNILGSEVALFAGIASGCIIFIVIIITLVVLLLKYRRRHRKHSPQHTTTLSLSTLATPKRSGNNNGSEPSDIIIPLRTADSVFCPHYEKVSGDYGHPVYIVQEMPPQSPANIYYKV
UniProt P26447, sequence (P26447 whole entry, looked up): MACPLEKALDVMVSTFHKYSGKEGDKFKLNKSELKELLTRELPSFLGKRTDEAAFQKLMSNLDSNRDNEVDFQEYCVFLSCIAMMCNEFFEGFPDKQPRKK
UniProt P05187, sequence (P05187 whole entry): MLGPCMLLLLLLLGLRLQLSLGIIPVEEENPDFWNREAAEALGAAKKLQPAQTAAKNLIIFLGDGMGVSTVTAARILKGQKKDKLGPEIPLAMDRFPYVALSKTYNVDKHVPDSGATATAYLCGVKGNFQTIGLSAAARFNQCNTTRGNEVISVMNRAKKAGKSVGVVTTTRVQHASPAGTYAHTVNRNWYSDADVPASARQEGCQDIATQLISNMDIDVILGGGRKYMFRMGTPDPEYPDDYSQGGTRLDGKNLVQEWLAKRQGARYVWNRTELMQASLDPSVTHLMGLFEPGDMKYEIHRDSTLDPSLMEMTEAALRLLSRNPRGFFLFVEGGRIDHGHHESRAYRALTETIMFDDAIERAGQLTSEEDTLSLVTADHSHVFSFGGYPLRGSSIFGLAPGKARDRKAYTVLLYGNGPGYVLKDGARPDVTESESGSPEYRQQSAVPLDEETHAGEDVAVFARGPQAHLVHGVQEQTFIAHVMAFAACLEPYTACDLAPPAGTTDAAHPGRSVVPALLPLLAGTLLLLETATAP

Target	lysine labeling ratio R10:1
EFNB2 (lysine site: K163) (UniProt P52799)	1.53 (active)
TMEM132A (lysine site: K820) (UniProt Q24JP5)	2.33 (inactive)
HSPA5 (lysine site: K382) (UniProt P11021)	1.18 (active)
NRP1 (lysine site: K534) (UniProt O14786)	2.17 (inactive)
ENG (lysine site: K556) (UniProt P17813)	2.03 (inactive)
S100A4 (lysine site: K57) (UniProt P26447)	3.85 (inactive)
IGF2R (lysine site: K808) (UniProt P11717)	5.23 (inactive)
RPL12 (lysine site: K54) (UniProt P30050)	0.658 (active)
UniProt Q6NZI2 (lysine site: K276)	4.1 (inactive)
PSMD7 (lysine site: K180) (UniProt P51665)	2.86 (inactive)
UniProt Q8N441 (lysine site: K218)	1.33 (active)
ST13 (lysine site: K230) (UniProt P50502)	4.87 (inactive)
THBS1 (lysine site: K430) (UniProt P07996)	3.67 (inactive)
SPTAN1 (lysine site: K1759) (UniProt Q13813)	4.65 (inactive)
IQGAP1 (lysine site: K274) (UniProt P46940)	3.87 (inactive)
UniProt P05187 (lysine site: K84)	1.24 (active)
EGFR (lysine site: K538) (UniProt P00533)	5.46 (inactive)
